From PubChem BioAssay
Active and inactive are the calls of the source.

Assays:
[1] = system: Plasmodium falciparum Sir2 (PF13_0152, Sir2A); experiment: pfSir2 binders on small-molecule microarrays, primary screen, biochemical, small-molecule microarray, 635 nm fluorescence (AID 1098); settings: small-molecule microarray binding, fluorescence 635 nm; higher = more signal;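 note: score merges spot fluorescence intensity with its signal-to-noise ratio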
[2] = small-molecule microarray binders of probe aDKK1, primary screen, biochemical, biotinylated probe, 635/667 nm fluorescence (AID 1099); settings: higher = more signal;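 note: score merges 667nm spot fluorescence with signal to noise across triplicate slides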
[3] = small-molecule microarray binders of probe aCHRDL2, primary screen, biochemical, biotinylated probe, 635/667 nm fluorescence (AID 1100); settings: higher = more signal
[4] = splicing luciferase reporter signal modulators, primary screen, spliceosome inhibition project, cell-based, HEK293, splice +/- reporter (AID 1101); settings: luminescence, 24 h, higher = more signal, called active from +8 up or from −8 down;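 note: HEK293 cells carrying a splicing-competent luciferase reporter gene; test concentration not given here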
[5] = biological target: Fibroblast growth factor 10 (Homo sapiens) (UniProt O15520); experiment: FGF10 binders on small-molecule microarrays, primary screen, biochemical, small-molecule microarray, 635 nm fluorescence (AID 1102); settings: FGF10 binding, fluorescence 635 nm, higher = more signal
[6] = system: glycogen synthase kinase-3 (GSK3A per assay name; protocol says GSK3B); experiment: GSK3 binders on small-molecule microarrays, primary screen, biochemical, small-molecule microarray, 635 nm fluorescence, GSK3A (AID 1103); settings: small-molecule microarray binding, fluorescence 635 nm; higher = more signal; note: the record names both GSK3A and GSK3B
[7] = biological target: Epidermal growth factor receptor (Homo sapiens) (UniProt P00533); experiment: EGFR binders on small-molecule microarrays, primary screen, biochemical, small-molecule microarray, 635 nm fluorescence (AID 1104); settings: EGFR binding, higher = more signal;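 note: score merges 667 nm emission intensity with spot signal to noise over triplicate slides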
[8] = biological target: Follistatin-related protein 3 (Homo sapiens) (UniProt O95633); experiment: FSTL3 binders on small-molecule microarrays, primary screen, biochemical, small-molecule microarray, 635 nm fluorescence (AID 1105); settings: FSTL3 binding, higher = more signal;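 note: score merges emission near 667 nm and signal to noise per printed spot across three slides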
[9] = biological target: Dickkopf-related protein 1 (Homo sapiens) (UniProt O94907); experiment: DKK1 binders on small-molecule microarrays, primary screen, biochemical, small-molecule microarray, 635 nm fluorescence scan (AID 1106); settings: DKK1 binding, higher = more signal;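 note: score merges emission near 667 nm with signal to noise over three replicate slides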
[10] = system: Inhibin beta A chain (activin A); experiment: INHBA (activin A) binders on microarrays, primary screen, biochemical, small-molecule microarray, 635 nm fluorescence scan (AID 1107); settings: small-molecule microarray binding, higher = more signal;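 note: mouse activin A protein probed at 4.33 µg/mL on printed slides; score merges bound-protein fluorescence near 667 nm with spot signal-to-noise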
[11] = system: Human papillomavirus type 1a protein E7 (residues 44-93); experiment: HPV1a E7 fragment binders on microarrays, primary screen, biochemical, small-molecule microarray, residues 44-93, 635 nm fluorescence (AID 1108); settings: small-molecule microarray binding, fluorescence 635 nm; higher = more signal;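 note: E7 fragment applied at 1 µg/mL in TBST for 1 h at 4 C; score combines spot fluorescence with its signal to noise ratio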
[12] = modulators of HCV replicon luciferase signal, primary screen, HCV replication inhibitor project, Huh7 cells, luciferase reporter (AID 1109); settings: 48 h, higher = more signal;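 note: huh7 hepatoma cells harbouring a luciferase neomycin HCV replicon reporter; luciferase luminescence as measure of HCV replicon replication; test concentration not given here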
[13] = biological target: Left-right determination factor 2 (Homo sapiens) (UniProt O00292); experiment: LEFTY2 binders on small-molecule microarrays, primary screen, biochemical, small-molecule microarray, 635 nm fluorescence scan (AID 1110); settings: LEFTY2 binding, higher = more signal
[14] = biological target: Calmodulin-1 (Homo sapiens) (UniProt P0DP23); experiment: CALM1 binders on microarrays, EGTA buffer, profiling panel, biochemical, small-molecule microarray, Cy5-labelled CALM1 (AID 1111); settings: Cy5-CALM1 binding fluorescence, higher = more signal;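 note: labelled calmodulin applied in Tris saline Tween buffer holding calcium plus EGTA and DTT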
[15] = biological target: Calmodulin-1 (Homo sapiens) (UniProt P0DP23); experiment: calcium-bound CALM1 binders on microarrays, profiling panel, artefact control for SMM control-protein annotation, biochemical, small-molecule microarray, Cy5-labelled CALM1, plus calcium (AID 1112); settings: Cy5-CALM1 binding fluorescence, higher = more signal;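 note: score merges spot fluorescence with signal to noise from triplicate slides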
[16] = small-molecule microarray binders of probe aWnt5a, primary screen, biochemical, biotinylated probe, 635/667 nm fluorescence (AID 1113); settings: higher = more signal;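 note: score merges 667 nm fluorescence intensity with signal-to-noise per printed feature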
[17] = small-molecule microarray binders of probe aShh, primary screen, biochemical, biotinylated probe, 635/667 nm fluorescence (AID 1114); settings: higher = more signal;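 note: probe is biotin-labelled aShh protein from a stem cell growth factor screen; measures binding of labelled protein to compounds printed on the slide; score merges feature fluorescence at 667 nm with signal-to-noise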
[18] = small-molecule microarray binders of probe aNog, primary screen, biochemical, biotinylated probe, 635/667 nm fluorescence (AID 1115); settings: higher = more signal;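 note: probe is biotinylated aNog protein used at 0.15 µg/mL for 1 h at 4 C; z-score combines 667 nm fluorescence of each spot with its signal to noise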
[19] = biological target: Torsin-1A-interacting protein 1 (Homo sapiens) (UniProt Q5JTV8); experiment: LAP1 binders from COS7 cell lysate, primary screen, small-molecule microarray, 635/667 nm fluorescence (AID 1116); settings: COS7-hLAP1 lysate binding, 635 nm fluorescence, higher = more signal
[20] = biological target: Alpha-bungarotoxin (Bungarus multicinctus) (UniProt P60615); experiment: alpha-bungarotoxin binders on microarray, profiling panel, artefact control for SMM control protein annotation, biochemical, small-molecule microarray, Alexa647 label, 635/667 nm fluorescence (AID 1117); settings: alpha-BTX-A647 binding fluorescence, higher = more signal
Sequence of Alpha-bungarotoxin (Bungarus multicinctus) (P60615 whole entry, looked up): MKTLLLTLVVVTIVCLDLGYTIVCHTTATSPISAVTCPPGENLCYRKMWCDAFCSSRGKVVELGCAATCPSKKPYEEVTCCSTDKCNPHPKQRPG

Sequence of Torsin-1A-interacting protein 1 (Homo sapiens) (Q5JTV8 whole entry, looked up): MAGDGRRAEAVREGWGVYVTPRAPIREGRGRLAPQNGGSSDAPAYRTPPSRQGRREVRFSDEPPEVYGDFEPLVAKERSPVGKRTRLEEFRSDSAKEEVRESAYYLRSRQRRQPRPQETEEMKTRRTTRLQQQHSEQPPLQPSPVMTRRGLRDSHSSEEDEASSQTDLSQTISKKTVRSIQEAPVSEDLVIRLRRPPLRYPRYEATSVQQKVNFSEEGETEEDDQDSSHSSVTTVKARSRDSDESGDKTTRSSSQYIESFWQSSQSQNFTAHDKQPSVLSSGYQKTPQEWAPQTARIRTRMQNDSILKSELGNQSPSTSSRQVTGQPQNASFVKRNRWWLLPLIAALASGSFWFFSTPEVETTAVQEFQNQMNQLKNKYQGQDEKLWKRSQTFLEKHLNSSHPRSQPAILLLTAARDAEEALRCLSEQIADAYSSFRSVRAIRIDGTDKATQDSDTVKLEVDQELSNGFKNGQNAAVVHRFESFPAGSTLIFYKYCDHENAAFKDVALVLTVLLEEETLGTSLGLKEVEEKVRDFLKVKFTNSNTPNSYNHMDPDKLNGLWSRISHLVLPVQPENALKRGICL
Sequence of Epidermal growth factor receptor (Homo sapiens) (P00533 whole entry, looked up): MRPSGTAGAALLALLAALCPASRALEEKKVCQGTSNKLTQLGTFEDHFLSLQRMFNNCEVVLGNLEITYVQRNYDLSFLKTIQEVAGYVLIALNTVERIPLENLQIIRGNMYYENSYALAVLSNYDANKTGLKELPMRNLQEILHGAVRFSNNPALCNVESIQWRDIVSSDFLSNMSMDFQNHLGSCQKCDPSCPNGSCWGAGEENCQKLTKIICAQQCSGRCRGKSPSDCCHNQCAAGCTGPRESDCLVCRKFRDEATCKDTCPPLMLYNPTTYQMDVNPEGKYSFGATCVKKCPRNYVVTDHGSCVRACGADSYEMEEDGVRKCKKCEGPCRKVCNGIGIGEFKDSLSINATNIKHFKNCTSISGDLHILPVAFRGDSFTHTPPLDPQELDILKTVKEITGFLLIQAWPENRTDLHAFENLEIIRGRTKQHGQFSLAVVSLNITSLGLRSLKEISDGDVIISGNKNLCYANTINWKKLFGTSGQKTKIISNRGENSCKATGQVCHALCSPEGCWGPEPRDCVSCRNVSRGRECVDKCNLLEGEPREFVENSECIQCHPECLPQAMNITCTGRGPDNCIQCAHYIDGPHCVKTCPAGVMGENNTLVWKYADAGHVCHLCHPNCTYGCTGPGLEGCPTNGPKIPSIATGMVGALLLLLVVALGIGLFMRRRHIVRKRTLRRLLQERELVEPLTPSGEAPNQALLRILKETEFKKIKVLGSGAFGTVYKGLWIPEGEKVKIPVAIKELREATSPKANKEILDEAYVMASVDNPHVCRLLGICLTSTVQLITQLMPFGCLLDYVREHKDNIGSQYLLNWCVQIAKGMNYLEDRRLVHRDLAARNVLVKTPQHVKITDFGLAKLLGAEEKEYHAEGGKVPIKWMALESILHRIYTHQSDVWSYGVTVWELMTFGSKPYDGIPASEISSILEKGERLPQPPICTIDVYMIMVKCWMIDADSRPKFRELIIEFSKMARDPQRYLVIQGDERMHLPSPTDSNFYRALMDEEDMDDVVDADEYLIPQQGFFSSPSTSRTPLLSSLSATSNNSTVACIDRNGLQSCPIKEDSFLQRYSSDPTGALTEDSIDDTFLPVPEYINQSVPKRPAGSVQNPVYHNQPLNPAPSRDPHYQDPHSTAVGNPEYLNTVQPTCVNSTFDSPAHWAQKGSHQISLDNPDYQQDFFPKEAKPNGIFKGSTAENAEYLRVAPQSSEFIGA
Sequence of Follistatin-related protein 3 (Homo sapiens) (O95633 whole entry, looked up): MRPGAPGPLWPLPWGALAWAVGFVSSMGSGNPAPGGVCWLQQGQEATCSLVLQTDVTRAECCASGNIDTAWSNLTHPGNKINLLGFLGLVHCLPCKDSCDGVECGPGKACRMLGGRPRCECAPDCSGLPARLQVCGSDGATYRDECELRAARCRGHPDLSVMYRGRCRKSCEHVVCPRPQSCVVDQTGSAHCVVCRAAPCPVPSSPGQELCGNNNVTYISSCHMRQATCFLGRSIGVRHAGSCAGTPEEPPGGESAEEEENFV
Sequence of Fibroblast growth factor 10 (Homo sapiens) (O15520 whole entry, looked up): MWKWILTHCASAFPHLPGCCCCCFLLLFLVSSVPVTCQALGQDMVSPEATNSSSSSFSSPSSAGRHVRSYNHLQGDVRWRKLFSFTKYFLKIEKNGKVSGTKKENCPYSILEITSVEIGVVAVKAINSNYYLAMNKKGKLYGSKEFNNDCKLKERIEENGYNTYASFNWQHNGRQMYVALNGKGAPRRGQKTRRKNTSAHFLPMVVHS
Sequence of Dickkopf-related protein 1 (Homo sapiens) (O94907 whole entry, looked up): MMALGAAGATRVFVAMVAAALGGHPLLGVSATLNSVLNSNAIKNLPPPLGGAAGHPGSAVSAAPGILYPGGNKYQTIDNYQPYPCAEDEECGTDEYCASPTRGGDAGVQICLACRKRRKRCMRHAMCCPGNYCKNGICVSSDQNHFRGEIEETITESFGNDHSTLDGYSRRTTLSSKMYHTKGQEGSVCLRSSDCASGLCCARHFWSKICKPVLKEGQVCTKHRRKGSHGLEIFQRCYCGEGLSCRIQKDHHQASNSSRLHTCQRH
Sequence of Left-right determination factor 2 (Homo sapiens) (O00292 whole entry, looked up): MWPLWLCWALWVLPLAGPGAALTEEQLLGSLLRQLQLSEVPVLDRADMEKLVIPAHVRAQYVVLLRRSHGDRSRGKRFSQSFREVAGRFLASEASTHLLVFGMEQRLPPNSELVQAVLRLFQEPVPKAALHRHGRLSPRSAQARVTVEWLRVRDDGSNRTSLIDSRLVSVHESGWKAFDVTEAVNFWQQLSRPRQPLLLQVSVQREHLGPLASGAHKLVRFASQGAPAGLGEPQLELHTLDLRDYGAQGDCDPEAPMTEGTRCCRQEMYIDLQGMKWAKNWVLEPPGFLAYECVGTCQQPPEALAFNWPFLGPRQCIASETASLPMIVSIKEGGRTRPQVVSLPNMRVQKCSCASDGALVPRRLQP

Structure (SMILES)	composite z-score [1]	composite z-score [2]	composite z-score [3]	z-score [4]	composite z-score [5]	composite z-score [6]	composite z-score [7]	composite z-score [8]	composite z-score [9]	composite z-score [10]	composite z-score [11]	z-score [12]	composite z-score [13]	composite z-score [14]	composite z-score [15]	composite z-score [16]	composite z-score [17]	composite z-score [18]	composite z-score [19]	composite z-score [20]
C[N+](C)(C)CCCC[C@@H]1NC(=O)[C@@H]2C[C@H](C(=O)NCCCCCN)[C@H](c3ccc(O)cc3)N2C1=O	1.55	1.16	0.808	-1.1 (inactive)	1.42	1.29	0.024	0.878	0.308	0.199	1.34	0.0633	1.24	2.08	1.12	0.0775	-0.167	1.57	1.29	2.13
COC(=O)[C@@]1(Cc2ccccc2)[C@H]2c3cc(C(=O)N4CCCC4)n(Cc4c(CO)[nH]cc(C)c4=O)c3C[C@H]2CN1C(=O)c1ccccc1	0.893	0.896	1.24	0.796 (inactive)	0.303	0.132	0.113	0.0713	-0.135	1.27	-0.596	-0.783	-0.169	1.71	0.893	0.0775	-0.181	1.28	2.02	0.546
N#Cc1ccc(C(O)C2C=CC3C(=O)N(c4ccccc4)C(=O)C3N2Nc2ccccc2F)cc1 (stereo not given)	1.65	-0.0589	0.267	-1.37 (inactive)	0.877	0.849	0.77	0.746	-0.116	0.299	1.29	-0.494	0.262	0.123	-0.564	0.0037	-0.218	-0.376	0.0448	0.175
NC(=O)[C@@]1(Cc2ccccc2)N=C(c2ccc(OCCCO)cc2)O[C@H]1c1ccccc1	0.363	0.963	1.22	-1.26 (inactive)	1.15	-0.327	0.0149	-0.68	-0.348	0.87	-1.02	-0.605	-0.949	1.19	1.2	-0.11	0.629	1.06	3.1	-0.387
O=C1NC(=O)C2C1C=CC(C(O)C=Cc1ccc([N+](=O)[O-])cc1)N2Nc1ccc(Cl)cc1Cl (stereo not given)	0.373	1.19	1.17	-0.509 (inactive)	0.641	0.364	0.41	1.02	0.0567	1.11	0.0788	0.498	0.0391	2.14	0.713	-0.031	0.317	0.0884	1.52	1.49
O=C(O)[C@@]1(CCS(=O)(=O)c2ccccc2)N=C(c2ccc(OCCCO)cc2)O[C@H]1c1ccccc1	0.729	0.737	0.905	-0.123 (inactive)	-0.678	-0.123	-0.264	0.215	-1.05	0.658	1.32	-0.124	-0.665	2.47	0.967	-0.0084	0.0639	1.1	1.08	0.524
C=CCC(OC(C)=O)[C@@H]1[C@@H](N(Cc2cc3ccccc3o2)C(=O)Cc2ccc(OC)cc2)c2cc(OCCCO)ccc2N1C(=O)c1ccc2ccccc2c1 (stereo not given in full)	1.02	-0.172	0.395	-0.564 (inactive)	-0.0205	-0.683	-0.536	-0.0573	-0.306	1.16	0.0806	-0.359	-0.0999	-0.428	0.174	-0.0754	0.0062	-0.125	0.0296	-0.396
C=C[C@H](C)[C@@H](OC(=O)Nc1ccc(SC)cc1)c1ccc(O)c2ccccc12	1.3	-0.118	0.216	-0.8 (inactive)	1.33	1.28	1.07	1.44	1.34	0.482	1.41	-0.751	1.23	0.988	-0.0069	-0.101	-0.0553	-0.343	0.575	0.893
CCOc1ccc(N2C(=O)CSC2c2cccc([N+](=O)[O-])c2)cc1 (stereo not given)	0.891	-0.117	-0.0935	-0.105 (inactive)	0.344	0.0863	0.354	0.241	0.168	-0.0762	1.35	-0.343	0.216	0.847	0.615	-0.0383	0.0796	-0.194	0.143	1.5
C=C(/C(=C/C[C@H](OC(=O)c1ccncc1)c1ccc(OCCO)cc1)c1cc(C(=O)OC)ccc1OC)C(C)C	0.569	0.031	0.244	-0.821 (inactive)	1.42	-0.534	-0.114	0.487	0.178	1.13	1.08	-0.939	0.17	0.959	-0.218	-0.128	0.111	0.108	0.296	1.72
CC(=CC1CCCCC1)[C@@H](NC(=O)c1cccnc1)c1ccc(-c2ccccc2)cc1	-0.178	-0.0066	0.849	0.772 (inactive)	-0.599	-1.11	-0.419	-0.195	-0.44	0.679	0.0493	-2.14	-0.405	0.139	0.735	-0.13	-0.0403	0.747	-0.217	-0.124
